# According to PubChem BioAssay AID2501 (Southern Research Specialized Biocontainment Screening …, 2010):
# Among all 2,200 compounds or so, about 1,200 (55%) were called active. Cut-off not given; nearly all actives show IC50 up to about 92 µM. The set was probably picked from earlier hits. Some of the results follow.
# Test: counter assay for TAg ATPase ADP read-out – biochemical, ADP-Hunter, fluorescence, counter-screen (AID 2501);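 further: purified T antigen ATPase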
# Details: series mostly up to 100 µM
row,SMILES,IC50
1,O=c1cc(-c2ccccc2Cl)oc2cc(O)cc(O)c12,inactive
2,COc1cccc(CNC(=O)Cc2ccc(Br)cc2)c1,inactive
3,CCN(CC)c1ccc(NC(=O)COC(=O)c2ccc3ccccc3n2)cc1,2.2 µM (active)
4,COc1cc(/C=N/NC(=O)c2ccccc2)ccc1O,5.63 µM (active)
5,CCOC(=O)c1c(N2C(=O)Nc3cc(Cl)c(Cl)cc3N2O)sc2c1CCCCC2,inactive
6,O=C(O)CN1C(=O)/C(=C/c2ccc(N3CCCCC3)o2)SC1=S,38.4 µM (active)
7,Cc1csc(NC(=O)NC2(C(F)(F)F)Oc3ccccc3O2)n1,12 µM (active)
8,C/C=C/C=C/C(=O)Nc1cccc(C2=NOC3(C2)C[C@H](C(N)=O)N(C(=O)CC(c2ccccc2)c2ccccc2)C3)c1 (some centres undefined),inactive
9,CCOCCCn1c(SCC(=O)Nc2cc(OC)ccc2OC)nc2ccccc2c1=O,inactive
10,Cc1cc(O)c(C=O)c2c1C(=O)Oc1c(CO)c(O)c3c(c1O2)C(O)OC3=O (centres undefined),inactive
11,O=C(Nc1cccc(N2C(=O)C=CC2=O)c1)c1cccs1,inactive
12,COc1cc(OC)c(-c2c3cc(O)c(=O)cc-3oc3cc(O)c(O)cc23)cc1OC,7.14 µM (active)
13,N#CC1=C2SCN(Cc3ccccc3)CN2C(=O)CC1c1cccs1 (centres undefined),inactive
14,COc1cc(Cl)ccc1NC(=O)COc1ccccc1C(=O)N1CCN(c2ccc(O)cc2)CC1,6.1 µM (active)
15,Cn1c(CCC(=O)Nc2cc(S(C)(=O)=O)ccc2Cl)nc2cc(S(=O)(=O)N3CCOCC3)ccc21,inactive
16,C/C(CCc1ccccc1)=N\NC(=S)NCCc1ccccc1,inactive
17,O=C(O)CSc1cc(NS(=O)(=O)c2ccc(Cl)cc2)c2ccccc2c1O,inactive
18,CC(C)N1CC(C(=O)O)CC1=O (centres undefined),inactive
19,O=C1CCCC2=C1Sc1ccccc1N2,7.55 µM (active)
20,COc1ccc(-c2c(C)n([O-])c3c([n+]2=O)CCCCC3)cc1OC,inactive
21,O=C(OC1CCCCC1=O)c1cc(=O)c2ccccc2o1 (centres undefined),inactive
22,CC1CCCN(c2ccc(N)cc2C(N)=O)C1 (centres undefined),3.15 µM (active)
23,O=c1cc(CN2CCN(Cc3ccccc3)CC2)c2ccc(O)c(O)c2o1,10.9 µM (active)

row,SMILES,IC50
1,O=C(N/N=C/c1ccc(O)c(O)c1)c1cccc(S(=O)(=O)N2CCCCC2)c1,10.5 µM (active)
2,N#C/C(=C\c1cccc(Cl)c1)C(=O)c1ccccc1,inactive
3,COc1cc(/C=C2\N=C3CCCCCN3C2=O)ccc1O,3.83 µM (active)
4,CCCCC/C=C\C/C=C\C/C=C\C/C=C\CCCC(=O)O,inactive
5,O=C1NC(=Nc2ccc(O)cc2)S/C1=C\C=C\c1ccco1,3.48 µM (active)
6,COc1ccc2[nH]c3c(=O)n(CCCCC(=O)NCCN4CCCC4)c(=S)[nH]c3c2c1,6.28 µM (active)
7,CCCCCCC1CCC(C(=O)N2CCOCC2)CC1 (centres undefined),inactive
8,Cc1cccc(C2c3[nH]c4ccccc4c3CCN2C(=O)c2nn(C)c(=O)c3ccccc23)n1 (centres undefined),inactive
9,O=C1CNC(=S)N1CCc1ccc(O)c(O)c1,10.7 µM (active)
10,c1ccc(-c2csc(NNC3=NCCCCC3)n2)cc1,13.6 µM (active)
11,COc1cccc2c1NC(C(=O)O)C1CC=CC21 (centres undefined),inactive
12,O=C1CC(=O)N(Cc2ccco2)C(=O)N1,inactive
13,COc1cc(CNc2ccc3c(c2)CCC3)cc(OC)c1O,11.4 µM (active)
14,CCCCC1(C)OC(=O)C(=Cc2ccc(-c3ccc(Cl)c(C(=O)O)c3)o2)C(=O)O1 (centres undefined),inactive
15,Cc1ccc(Nc2nc(-c3ccc(O)c(O)c3)cs2)nc1,8.68 µM (active)
16,O=C1c2ccccc2C(Nc2ccccc2F)N1c1cccnc1 (centres undefined),inactive
17,O=C(N/N=C(\c1ccccc1)c1cccnc1)c1cc(O)ccc1O,3.71 µM (active)
18,CC(C)CC(NC(=O)CC12CC3CC(CC(C3)C1)C2)C(=O)NC1=NCCS1 (centres undefined),inactive
19,COc1ccc(C2CC(=O)N3CN(c4ccc(C)c(Cl)c4)CSC3=C2C#N)cc1 (centres undefined),inactive
20,Cc1ccc(OC(=S)Nc2ccc(O)cc2)cc1,7.84 µM (active)
21,COc1cc(/C=C2/C(=O)NN(c3ccc(Cl)c(Cl)c3)C2=O)cc([N+](=O)[O-])c1O,14.6 µM (active)
22,O=C1NC(=O)/C(=C/c2ccc(O)cc2)S1,5.07 µM (active)
23,CN(C)c1ccc(NC(=O)CN2CCN(CC(=O)Nc3ccc(F)cc3)CC2)cc1,9.6 µM (active)

row,SMILES,IC50
1,O=C1NC(=S)CN1c1ccccc1,inactive
2,COc1ccc(N2CCC(CNC(=O)Nc3cccc(OC)c3)C2)cc1 (centres undefined),3.36 µM (active)
3,O=C(O)C1=CC(=C(c2ccc(O)c(C(=O)O)c2)c2ccc(O)c(C(=O)O)c2)C=CC1=O,inactive
4,COc1ccc2c(c1OC)C(=O)N(c1ccc(O)cc1)C2,2.39 µM (active)
5,CCC(C)NC(=O)CC(c1ccccc1)c1cc(C)ccc1O (centres undefined),inactive
6,Cc1[nH]c2ccccc2c1-c1csc(NC(=O)CSCC(=O)O)n1,14.6 µM (active)
7,N#CC1=C(N)C2=C(N3CCCCC3)CCCC2C1(C#N)C#N (centres undefined),8.2 µM (active)
8,COc1ccccc1C(C)NS(=O)(=O)c1cccs1 (centres undefined),inactive
9,O=C(O)c1ccccc1C(=O)NC1=NN(c2ccccc2)CC1,12.1 µM (active)
10,O=C(O)c1ccccc1-c1c2cc(I)c(=O)c(I)c-2oc2c(I)c(O)c(I)cc12,inactive
11,CCOc1cc(/C=C2\C(=O)ON=C2c2ccccc2)cc(Br)c1O,inactive
12,CCN(CC)c1ccc(NC(=O)c2ccco2)cc1,4.57 µM (active)
13,Cc1coc2c1C(=O)C(=O)c1c-2ccc2c(C)cccc12,inactive
14,CCOc1c(Br)cc(CNc2ccc(N3CCN(C(C)=O)CC3)cc2)cc1OC,7.66 µM (active)
15,c1nc2sc3c(c2c2nnnn12)CCC3,inactive
16,COCCCNC(=O)c1cc2cc3cc(OC)ccc3nc2o1,inactive
17,COc1ccc(S(=O)(=O)Nc2ccc(O)c3ccccc23)cc1,inactive
18,OCCc1c[nH]c2ccc(C(F)(F)F)cc12,inactive
19,Cc1nn(-c2cccc(Cl)c2)c2nc(-c3ccco3)cc(C(=O)O)c12,inactive
20,O=C(/C=C/c1ccc2ccccc2n1)N1CCN(S(=O)(=O)c2ccccc2F)CC1,inactive
21,Cc1ccc(-n2c(=O)c3c4c(sc3n3c(=S)[nH]nc23)CCC4)cc1,14.2 µM (active)
22,O=C1CCC(CCC(=O)N2CCCC(C(=O)c3cccc(C(F)(F)F)c3)C2)=NN1 (centres undefined),inactive
23,CCn1c(SCC(=O)c2ccc(O)c(O)c2)nnc1-c1ccccc1OC,3.84 µM (active)
